M18AAP inhibitor = PfM18AAP inhibitors, malaria aminopeptidase, primary screen, biochemical, QFRET, recombinant enzyme | M18 aspartyl aminopeptidase (Plasmodium falciparum 3D7) | H-Glu-NHMec fluorogenic cleavage | inhibition, % at 7.35 µM | actives 1.2% (n = 290,000) | AID 1822, 2009;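 active = inhibition above the campaign mean inhibition over all tested compounds plus 3 SD, cut at about 28% in these data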
ALR H2O2 inh = inhibitors of human ALR sulfhydryl oxidase, primary screen, biochemical, H2O2 detection, HRP-luminol luminescence, single point; purified ALR, DTT oxidation; AID 485317, 2010; FAD-linked sulfhydryl oxidase ALR (Homo sapiens), P55789; inhibition, % (concentration not given with the values); actives 3.8% (n = 290,000);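 active = mean replicate inhibition above about 79%, with every replicate also reaching it, limit read from the data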
Target sequence (P55789 whole entry, looked up): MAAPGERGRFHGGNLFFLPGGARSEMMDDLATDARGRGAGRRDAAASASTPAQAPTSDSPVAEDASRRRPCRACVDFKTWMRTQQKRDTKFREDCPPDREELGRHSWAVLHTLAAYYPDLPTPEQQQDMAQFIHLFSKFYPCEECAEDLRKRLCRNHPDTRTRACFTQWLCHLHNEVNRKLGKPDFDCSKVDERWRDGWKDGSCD
H9c2 protect = cardioprotection against H2O2-induced cell death, primary screen, uHTS, H9c2 cells, ATPLite luminescence; H9c2 cardiomyocytes, H2O2 injury protection, 2 h; protection from H2O2 cell death, % at 20 µM; actives 0.63% (n = 360,000);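 active = compounds giving at least 50% protection of heart cells from peroxide-induced death in the single-dose screen, raw or plate-pattern-corrected value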
PHOSPHO1 block = PubChem AID 1565; actives 1.1% (n = 290,000); inhibition, % at 13.3 µM; Phosphoethanolamine/phosphocholine phosphatase (Homo sapiens), Q8TCT1; recombinant PHOSPHO1, absorbance phosphatase assay; in the data active = inhibition above about 60%
Target sequence (Q8TCT1 whole entry, looked up): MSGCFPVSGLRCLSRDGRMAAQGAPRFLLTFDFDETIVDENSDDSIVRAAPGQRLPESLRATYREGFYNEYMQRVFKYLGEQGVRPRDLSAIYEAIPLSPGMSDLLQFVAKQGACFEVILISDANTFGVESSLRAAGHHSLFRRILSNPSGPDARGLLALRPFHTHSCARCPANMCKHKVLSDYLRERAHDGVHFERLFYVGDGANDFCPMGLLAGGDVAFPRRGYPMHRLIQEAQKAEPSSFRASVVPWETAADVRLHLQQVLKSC
PfGluPho inh = PfG6PD enzyme inhibitors, primary screen, biochemical, fluorescence intensity, uHTS; inhibition, % at 20 µM; AID 504690, 2011; PfGluPho enzyme, NADPH resazurin-diaphorase fluorescence; actives 0.78% (n = 350,000);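 active = inhibition reaching at least a set limit at 20 µM in the primary screen, cut at about 59% in these data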
Hits are given with their value; - = inactive; . = no result given. A selection: hits, their analogues and other compounds. The true share with any hit is near 5.6%.

SMILES	M18AAP inhibitor	ALR H2O2 inh	H9c2 protect	PHOSPHO1 block	PfGluPho inh
COC(=O)C1=C(C(=O)c2ccccc2)C(c2ccccc2)n2nnnc2N1 (stereo not given)	-	-	-	-	-
Cc1ccccc1-c1ccc(Nc2ccc(N3CCOCC3)cc2)nn1	-	93	-	-	-
Cc1ccc(S(=O)(=O)Cc2ccc(C(=O)N3CCN(Cc4ccccc4)CC3)o2)cc1	-	94	-	-	.
COc1ccccc1NC(=O)c1cc(=O)[nH]c2ccccc12	-	99	-	-	-
Cn1c(=O)c2ncn(CC(=O)NC3CCCCCC3)c2n(C)c1=O	-	-	-	83.7	-
COc1ccccc1C(=O)NCC(=O)NCCC(c1ccccc1)c1ccccc1	.	-	-	.	-
CCOc1ccc(C2CC(=O)n3nc(C45CC6CC(CC(C6)C4)C5)nc3S2)cc1OC (stereo not given)	-	-	-	84	-
Cc1ncc(CO)c(/C=N/NC(=S)Nc2ccc(C(C)C)cc2)c1O	-	-	-	-	-
CSc1ccc(S(=O)(=O)N2CCC(C(=O)N3CCc4ccccc4C3)CC2)cc1	-	-	-	-	-
O=C(CCl)Nc1ccccc1Sc1ccc(Cl)cc1	-	-	-	-	86.7
COc1cc2cc(CCO)oc(=O)c2cc1OC	.	-	-	.	-
Cc1cc(C)nc(Sc2c(C)nn(-c3ccccc3)c2C)n1	-	80	-	-	-
N#C/C(=C\c1cccnc1)c1nc2c(s1)CCCC2	-	97.6	-	-	-
CCOC(=O)C1CCN(C(=O)CN2C(=O)COc3ccc(C(C)(C)C)cc32)CC1	-	-	-	-	-
CCOC(=O)c1sc(NC(=O)/C=C/c2cnn(CC)c2C)c(C(=O)OCC)c1C	-	-	-	70	-
O=C(CN1C(=O)S/C(=C\c2ccccc2)C1=O)NCCCn1ccnc1	-	-	-	-	-
CCCc1nnc(NC(=O)Cn2c(=O)oc3cc(Br)ccc32)s1	-	-	-	100	-
O=C(Nc1ccn(Cc2ccccc2)n1)c1ccc2c(c1)OCO2	-	-	-	61	-
Cc1c(C#N)c(NC(=O)CCl)n(Cc2ccc(F)cc2)c1C	-	-	-	-	-
CN(Cc1nc2ccccc2n1C)S(=O)(=O)c1ccc(F)cc1	-	-	-	-	-
COc1ccc(S(=O)(=O)N2CCC(C(=O)NCCC(=O)NC3CC3)CC2)cc1	-	-	-	-	-
CN(C)S(=O)(=O)c1cccc(NC(=O)COC(=O)c2ccc([N+](=O)[O-])o2)c1	-	-	102	-	-
CCN1CCN(c2cc(N3CCN(C(=O)c4ccco4)CC3)c3c4c(onc24)-c2ccccc2C3=O)CC1	-	-	-	-	68
COc1ccc(S(=O)(=O)NC(CC(C)C)C(=O)NC(C)c2cccs2)cc1 (stereo not given)	.	.	-	.	-
C[n+]1ccc(/C=N/Nc2nc(Cl)c(C#N)c(Cl)c2Cl)cc1	-	82	-	-	-
SMILES	M18AAP inhibitor	ALR H2O2 inh	H9c2 protect	PHOSPHO1 block	PfGluPho inh
Cc1nc2ccc(Br)cc2c(=O)n1Cc1cccs1	.	.	-	.	-
CCc1nc(SCc2ccc(F)cc2)[nH]c(=O)c1C#N	-	98	-	-	-
NC(=O)c1nsc(C(=O)N(c2ccccc2F)C(C(=O)NCc2ccccc2)c2ccc(O)cc2)c1N (stereo not given)	-	.	51	-	-
CCOc1cc(-c2nc3ccccn3c2NCC2CCCO2)ccc1O (stereo not given)	30.2	-	-	-	-
COC(=O)[C@@]12CCCCN1[C@H](c1ccc(-c3ccc(F)cc3)cc1)[C@@H]1C(=O)N(C)C(=O)[C@@H]12	.	-	-	.	-
CC(=O)Nc1ccc(NC(=O)COC(=O)c2c(C)nn(-c3ccccc3)c2C)cc1	-	94	-	-	-
COC(=O)c1ccc(OC(=O)c2ccccn2)cc1	-	96	-	-	-
COc1ccc(-c2nc3n(c2C)Cc2ccccc2-3)cc1	-	99.0	-	-	-
CC(=O)NCc1ccc(C(=O)CSc2nnc(C3CC3)n2C2CC2)cc1	.	78	-	.	-
Cn1c2ccccc2c(=O)c2ccc(NCc3ccc4c(c3)OCO4)cc21	.	.	71.4	.	-
Cc1cc(Cn2nnc(-c3ccc(Br)cc3)n2)cc(C)c1O	.	.	-	.	-
Cc1cccc(Nc2nc(N)nc(CCl)n2)c1C	-	90.6	-	-	-
COc1ccc(S(=O)(=O)Nc2cccc3c2O[C@H](CN(C)C(=O)NC2CCCCC2)[C@@H](C)CN([C@H](C)CO)C3=O)cc1	.	.	-	.	-
O=c1nc2sc3ccccc3n2c(=O)n1-c1cccc(Cl)c1	-	-	-	-	-
COc1ccc(NC(=O)c2nc[nH]c2C(=O)NCCCCCNC(=O)OC(C)(C)C)cc1	.	-	.	.	.
CCNS(=O)(=O)c1ccc(NC(=O)c2c(-c3ccccc3)noc2C)cc1	-	-	-	-	-
COc1cc(C=C(C#N)C(=O)c2ccccc2)cc(OC)c1OC	.	.	-	.	.
COC(=O)c1c(NS(=O)(=O)Cc2ccccc2)sc2c1CCCC2	-	91	-	71	-
Cn1ccnc1/C(=N\NC(=O)c1ccccc1)c1cccc([N+](=O)[O-])c1	-	96	-	-	-
S=C(Nc1cc(Cl)cc(Cl)c1)N1CCN(c2ccccn2)CC1	-	-	-	-	-
CCOC(=O)N1CCC(N2Cc3cccc(C(=O)Nc4ccc(OC)c(OC)c4)c3C2=O)CC1	-	.	50	-	-
CCC(=O)Nc1ccc2c(c1)Cc1cc([N+](=O)[O-])ccc1-2	.	.	-	.	-
Cn1c(=O)n(C)c2cc(NS(=O)(=O)c3cccs3)ccc21	-	-	-	-	-
CCN(CC)c1ccc([N+](=O)[O-])cc1/C=N/NC(=O)CC#N	-	-	-	-	-
COc1ccc(-c2nc(CS(=O)CC(=O)NCc3ccc(Cl)cc3)c(C)o2)cc1 (stereo not given)	-	99	-	-	-
SMILES	M18AAP inhibitor	ALR H2O2 inh	H9c2 protect	PHOSPHO1 block	PfGluPho inh
COc1ccc(CCN2CC(C(=O)N(C)CCc3cn[nH]c3)CCC2=O)cc1 (stereo not given)	-	.	-	-	-
CC(C)(O)C#Cc1ccc(C(=O)N2CCC(C(N)=O)(N3CCCCC3)CC2)o1	-	.	-	.	-
CCOc1ccc(/C=C(\C(=O)O)c2ccc(S(=O)(=O)N3CCCCC3)s2)cc1OC	.	-	-	.	-
COCCn1nnnc1CN(CCc1ccccc1)Cc1cc2ccc(C)cc2[nH]c1=O	-	.	-	66	-
Cc1ccn2c(=O)cc(C)nc2c1	-	-	-	-	-
O=c1cc(CO)oc(C(Nc2ccccn2)c2ccccc2Cl)c1O (stereo not given)	-	.	-	-	-
Cc1ccsc1-c1nc(CSCC(=O)N2CCN(c3ccccc3)CC2)c(C)o1	-	89	-	-	-
CC1(C(=O)NCCc2c[nH]c3ccccc23)CCN1Cc1csc2ccccc12 (stereo not given)	.	.	-	.	.
CCCn1nc(NC(=O)c2cccs2)c2cc3ccccc3nc21	-	.	-	-	-
COc1ccc(Nc2nc(Cl)c(C=O)s2)cc1	-	-	-	-	.

Compound activity as filed in PubChem.
